Test results: PubChem BioAssay (NCI)
Values joined by “and” are separate entries in the source; they are usually repeats but may differ in a detail not shown here. Identical values can stand only once. About 79,000 compounds went through this panel and 15% of them were active in at least one assay; those are over-represented in the sample as a whole. A number with no mark means an inactive call. Active and inactive are the calls of the source. No stated cut-off is given here; in the data, active means growth inhibition above about 70%; inactive means the rest.

Test: NCI Yeast Anticancer Drug Screen. Data for the bub3 strain (AID 167)
Conditions: S. cerevisiae bub3 mutant strain, at 50.0 µM (retest, dose inferred, filed as 5.0), active compounds read high
Outline: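 Growth of a checkpoint-deficient yeast mutant is measured after compound exposure. Values represent inhibition relative to vehicle.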

Q: Which growth inhibition does the source give for `CC(=O)OC(OC(C)=O)c1ccc2ccc3cccc4ccc1c2c34` here?
A: 85% (active)

Q: For `C[N+]1=C(/C=C\c2ccc(O)c3ccccc23)C(C)(C)c2ccccc21`, which growth inhibition is on record?
A: 82% (active)

Q: For `CCCCC(O)CCCC`, which growth inhibition is on record?
A: 91% (active)

Q: For `Nc1ccc(O)c2ccccc12`, which growth inhibition is on record?
A: 93% (active)

Q: Which growth inhibition does the source give for `O=C1CCC(Cc2ccc(C(F)(F)F)cc2)C(=O)N1` (stereo not given) here?
A: -2%

Q: With `CCCCCCCC[N+](C)(C)Cc1ccc(C[N+](C)(C)CCCCCCCC)cc1` as the compound, how does the growth inhibition read?
A: 16%

Q: For `CC(C)(N)COB(c1ccccc1)c1ccccc1`, which growth inhibition is on record?
A: 98% (active)

Q: Which growth inhibition does the source give for `CCCCC(Oc1cc(C(C)(C)C)c(O)c(C(C)(C)C)c1)C(=O)O` (stereo not given) here?
A: 97% (active)

Q: With `CCCCCCCCN(CCCCCCCC)Cc1ccc(Br)cc1` as the compound, how does the growth inhibition read?
A: 99% (active)

Q: Which growth inhibition does the source give for `CCc1cc2c(c3c1C(=O)CC3)C(C)(C)CCC2` here?
A: 97% (active)

Q: Which growth inhibition does the source give for `FC(F)(F)c1ccc(Cl)c(NC(=S)SC2CCCCC2)c1` here?
A: 98% (active)

Q: With `NC(N)=Nc1ccc(Cc2ccc(N=C(N)N)cc2)cc1` as the compound, how does the growth inhibition read?
A: 2%

Q: For `Nc1ccc(-c2cccc(-c3ccccc3)c2)cc1`, which growth inhibition is on record?
A: 97% (active)

Q: For `COc1cc(CSc2ccc(O)cc2)cc(OC)c1OC`, which growth inhibition is on record?
A: 21%

Q: For `CC(C)N(CC(=O)c1ccc2cc(Cl)c3ccccc3c2c1)C(C)C`, which growth inhibition is on record?
A: 97% (active)

Q: With `Cc1c(N2CCCC2)cc2c(c1NC(=O)c1ccccc1Cl)C(C)(C)CC2(C)C` as the compound, how does the growth inhibition read?
A: 80% (active)

Q: With `CNc1ccc([N+](=O)[O-])cc1` as the compound, how does the growth inhibition read?
A: 14%

Q: For `CC(C)(C)OC(=O)c1ccc(NCC2=C(Br)C(=O)C=CC2=O)cc1`, which growth inhibition is on record?
A: 96% (active)

Q: With `CCN(CC)CCNc1ccc(C)c2oc3ccc(O)cc3c(=O)c12` as the compound, how does the growth inhibition read?
A: 41%

Q: For `CCS(=O)(=O)c1ccc(NC(=O)OC2CCCCCCC2)cc1`, which growth inhibition is on record?
A: -30%

Q: With `Cc1cc2c(c3c1C(=O)CC3)C(C)(C)CC2(C)C` as the compound, how does the growth inhibition read?
A: 92% (active)

Q: With `O=C(O)/C=C\c1cc2ccccc2c2ccccc12` as the compound, how does the growth inhibition read?
A: 99% (active)

Q: Which growth inhibition does the source give for `CC[N+](C)(CC)CCC[n+]1c(-c2ccccc2)c2cc(N)ccc2c2ccc(N)cc21` here?
A: 9%

Q: With `Cn1nc2c(c(Cl)c1=O)Nc1ccccc1O2` as the compound, how does the growth inhibition read?
A: -18%

Q: Which growth inhibition does the source give for `COC(=O)CSc1nc2[nH]c(SC)c(C(N)=O)c2c(=O)n1-c1ccccc1` here?
A: 21%

Q: With `O=S(=O)(Nc1ccc(Cl)cc1)c1ccccc1` as the compound, how does the growth inhibition read?
A: 56%

Q: For `COc1ccc(C(=O)Nc2ccc(Cl)cc2)cc1`, which growth inhibition is on record?
A: -6%

Q: Which growth inhibition does the source give for `C=CCOC(=O)CCC(=O)N(CC)CC` here?
A: 1%

Q: For `N#CCC(=O)N/N=C(/CC1(O)C(=O)Nc2c(Cl)cc(Cl)cc21)c1ccccc1` (stereo not given), which growth inhibition is on record?
A: 22%

Q: For `CCCCOC(=O)c1cnc[nH]c1=O`, which growth inhibition is on record?
A: 14%

Q: Which growth inhibition does the source give for `CCCCOC(=O)c1ccc(O)c(OC)c1` here?
A: 96% (active)

Same assay, conditions: S. cerevisiae bub3 mutant strain, at 50.0 µM, active compounds read high

Q: For `CC(=O)OC(OC(C)=O)c1ccc2ccc3cccc4ccc1c2c34`, which growth inhibition is on record?
A: 69%

Q: Which growth inhibition does the source give for `C[N+]1=C(/C=C\c2ccc(O)c3ccccc23)C(C)(C)c2ccccc21` here?
A: 38.5%

Q: For `OCC(O)C(O)C(O)C(O)CNCC(O)C(O)C(O)C(O)CO` (stereo not given), which growth inhibition is on record?
A: 13% and 14.2% and 3.75%

Q: With `NCC(=O)NC(CO)C(=O)O` (stereo not given) as the compound, how does the growth inhibition read?
A: -24.7% and -11.4% and -3.6%

Q: With `CCCCC(O)CCCC` as the compound, how does the growth inhibition read?
A: 64.2%

Q: For `Nc1ccc(O)c2ccccc12`, which growth inhibition is on record?
A: 87.2% (active)

Q: Which growth inhibition does the source give for `O=C1CCC(Cc2ccc(C(F)(F)F)cc2)C(=O)N1` (stereo not given) here?
A: -52.6%

Q: Which growth inhibition does the source give for `CCCCCCCC[N+](C)(C)Cc1ccc(C[N+](C)(C)CCCCCCCC)cc1` here?
A: 8.35%

Q: For `CC(C)(N)COB(c1ccccc1)c1ccccc1`, which growth inhibition is on record?
A: 99.8% (active)

Q: For `CCCCC(Oc1cc(C(C)(C)C)c(O)c(C(C)(C)C)c1)C(=O)O` (stereo not given), which growth inhibition is on record?
A: 99.2% (active)

Q: For `CCCCCCCCN(CCCCCCCC)Cc1ccc(Br)cc1`, which growth inhibition is on record?
A: 99.2% (active)

Q: Which growth inhibition does the source give for `CCc1cc2c(c3c1C(=O)CC3)C(C)(C)CCC2` here?
A: 48.5%

Q: For `FC(F)(F)c1ccc(Cl)c(NC(=S)SC2CCCCC2)c1`, which growth inhibition is on record?
A: 98.8% (active)

Q: For `NC(N)=Nc1ccc(Cc2ccc(N=C(N)N)cc2)cc1`, which growth inhibition is on record?
A: -10.2%

Q: For `Nc1ccc(S(=O)(=O)O)c2ccccc12`, which growth inhibition is on record?
A: -1.95% and -17.8% and 7.6%

Q: For `Nc1ccc(-c2cccc(-c3ccccc3)c2)cc1`, which growth inhibition is on record?
A: 98.3% (active)

Q: For `COc1cc(CSc2ccc(O)cc2)cc(OC)c1OC`, which growth inhibition is on record?
A: 81.8% (active)

Q: Which growth inhibition does the source give for `CC(C)N(CC(=O)c1ccc2cc(Cl)c3ccccc3c2c1)C(C)C` here?
A: 98.5% (active)

Q: With `Cc1c(N2CCCC2)cc2c(c1NC(=O)c1ccccc1Cl)C(C)(C)CC2(C)C` as the compound, how does the growth inhibition read?
A: 90.7% (active)

Q: For `CNc1ccc([N+](=O)[O-])cc1`, which growth inhibition is on record?
A: 31.1%

Q: Which growth inhibition does the source give for `CC(C)(C)OC(=O)c1ccc(NCC2=C(Br)C(=O)C=CC2=O)cc1` here?
A: 80.8% (active)

Q: With `CCN(CC)CCNc1ccc(C)c2oc3ccc(O)cc3c(=O)c12` as the compound, how does the growth inhibition read?
A: 81.7% (active)

Q: For `CSc1ccccc1C(=O)O`, which growth inhibition is on record?
A: -30.5% and -6.5% and -34%

Q: For `CCS(=O)(=O)c1ccc(NC(=O)OC2CCCCCCC2)cc1`, which growth inhibition is on record?
A: 95.2% (active)

Q: For `Cc1cc2c(c3c1C(=O)CC3)C(C)(C)CC2(C)C`, which growth inhibition is on record?
A: 70.2% (active)

Q: With `OC(c1ccccc1)C(O)c1ccccc1` (stereo not given) as the compound, how does the growth inhibition read?
A: 9.4% and 11.6% and 15.7%

Q: With `Cc1ccc(S(=O)(=O)OCC(O)C(O)COS(=O)(=O)c2ccc(C)cc2)cc1` (stereo not given) as the compound, how does the growth inhibition read?
A: 9.15% and -12.4% and 6.35%

Q: Which growth inhibition does the source give for `O=C(O)/C=C\c1cc2ccccc2c2ccccc12` here?
A: 98.5% (active)

Q: For `CC[N+](C)(CC)CCC[n+]1c(-c2ccccc2)c2cc(N)ccc2c2ccc(N)cc21`, which growth inhibition is on record?
A: 18.9%

Q: Which growth inhibition does the source give for `Cn1nc2c(c(Cl)c1=O)Nc1ccccc1O2` here?
A: 1.35%

Q: Which growth inhibition does the source give for `COC(=O)CSc1nc2[nH]c(SC)c(C(N)=O)c2c(=O)n1-c1ccccc1` here?
A: 7.8%

Q: Which growth inhibition does the source give for `O=S(=O)(Nc1ccc(Cl)cc1)c1ccccc1` here?
A: 53.9%

Q: With `COc1ccc(C(=O)Nc2ccc(Cl)cc2)cc1` as the compound, how does the growth inhibition read?
A: -8.95%

Q: With `CC(=O)OC1COC(SC(=N)N)C(OC(C)=O)C1OC(C)=O` (stereo not given) as the compound, how does the growth inhibition read?
A: 1.65% and 6.55% and -1.75%

Q: For `C=CCOC(=O)CCC(=O)N(CC)CC`, which growth inhibition is on record?
A: -7.35%

Q: For `N#CCC(=O)N/N=C(/CC1(O)C(=O)Nc2c(Cl)cc(Cl)cc21)c1ccccc1` (stereo not given), which growth inhibition is on record?
A: 26.4%

Q: Which growth inhibition does the source give for `CCCCOC(=O)c1cnc[nH]c1=O` here?
A: 3.55%

Q: For `COC1OC2COC(c3ccccc3)OC2C(O)C1O` (stereo not given), which growth inhibition is on record?
A: -9.35% and -19.9% and -17.4%

Q: With `CCCCOC(=O)c1ccc(O)c(OC)c1` as the compound, how does the growth inhibition read?
A: 95.7% (active)
